From PubChem BioAssay (Tox21) come the findings set out here.

Structures are written as SMILES. “And” between values parts separate entries of the source, which are not always exact repeats. Equal values may be shown once. Records with an inconclusive call do not appear. Some structures have more than one record in an assay (separate samples or runs), and their calls can disagree. The source made the active and inactive calls. Unless noted, calls follow the shape of the full dose curve.

The nature of assay [1]: Nuclear factor erythroid 2-related factor 2/antioxidant responsive element (Nrf2/ARE) small molecule agonists: qHTS cell viability counter screen in human keratinocytes (AID 1919968; active = well fitted curve in the direction sought with a large enough effect in the repeat runs; an effect the other way counts as inactive or inconclusive; also: nearly all actives have a fitted effect of over 55% in size). The essentials: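 Stably transfected HaCaT (KeratinoSens), 1,500/well. Test agents in DMSO were applied for 23 h, 37 C/5% CO2. CellTiter-Fluor was incubated 1 h before the fluorescence read.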
For orientation: qHTS replaces the single test concentration by a dilution series.

Assay [2] in a line: Nuclear factor erythroid 2-related factor 2/antioxidant responsive element (Nrf2/ARE) small molecule agonists: luciferase reporter gene qHTS assay in human keratinocytes (AID 1919969). Also: nearly all actives have a fitted effect of over 35% in size. On the technique in general: A reporter such as luciferase makes a cellular process visible.
Assay [3] concerns the target Gonadotropin-releasing hormone receptor (Homo sapiens) (UniProt P30968). Description: Human gonadotropin-releasing hormone receptor (GnRHR) small molecule agonists, calcium flux assay in GnRHR-HEK293 cells (AID 1920063). Also: nearly all actives have a fitted effect of over 35% in size. The essentials:
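Stable human GnRHR HEK293 line. 18 h plating, then calcium dye for 1 h at 37 C. Agonist-mode compound addition from DMSO stocks; fluorescence monitored 3 min.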

Assay [4] concerns the target KiSS-1 receptor (Homo sapiens) (UniProt Q969F8). As to the kind of experiment: Human kisspeptin (KISS1R) small molecule agonists, calcium flux assay in KISS1R-HEK293 cells (AID 1920064; active = well fitted curve in the direction sought with a large enough effect in the repeat runs; an effect the other way counts as inactive or inconclusive). The essentials: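 After overnight (18 h) culture at 37 C/5% CO2, human KISS1R-HEK293 cells received calcium dye for 1 h, then test compound; emission at 540 nm (excitation 480 nm) was tracked for 3 min.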
A general note: Calcium assays in cells follow changes in intracellular calcium, usually with a dye or a luminescent sensor.

A short description of assay [5]: G protein-coupled receptor (GPCR) small molecule agonists, calcium flux assay: HEK293 wild type cell line counter screen (AID 1920065). The essentials:
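Following 18 h incubation at 37 C/5% CO2, plates got calcium dye for 1 h; compounds, ATP or DMSO were then pinned in and fluorescence followed kinetically (480/540 nm).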

Assay [6] can be described thus: p53 small molecule agonists, cell-based qHTS assay with human liver microsomes (AID 1963577). The essentials:
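p53RE-bla cells, 4,000/well, compound added after 5 h, with human liver microsomes 0.5 mg/mL and NADPH 0.5 mg/mL final; 16 h at 37 C, then LiveBLAzer 2 h RT, fluorescence.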

The nature of assay [7]: p53 small molecule agonists, cell-based qHTS assay with rat liver microsomes (AID 1963578). A digest of the protocol:
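p53RE-bla cells, 4,000/well, pre-incubated 5 h, then given compounds plus rat liver microsomes (0.5 mg/mL final) and NADPH (0.5 mg/mL final). Incubation 16 h at 37 C; beta-lactamase reporter read by LiveBLAzer fluorescence after 2 h at room temperature.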

A short description of assay [8]: p53 small molecule agonists, cell-based qHTS assay with human liver microsomes: qHTS cell viability counter screen (AID 1963579). Also: nearly all actives have a fitted effect of over 45% in size. The essentials:
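p53RE-bla cells, 4,000/well, dosed 5 hours after plating, with human liver microsomes (0.5 mg/mL final) plus NADPH (0.5 mg/mL final), 16 hours at 37 C. Viability read as CellTiter-Glo luminescence after 30 min at room temperature.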

A short description of assay [9]: p53 small molecule agonists, cell-based qHTS assay with rat liver microsomes: qHTS cell viability counter screen (AID 1963580). Also: nearly all actives have a fitted effect of over 45% in size. The essentials:
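Cytotoxicity counter screen: intracellular ATP measured by CellTiter-Glo luminescence in the same wells as the beta-lactamase reporter read, on HCT-116 p53RE-bla cells exposed 16 h at 37 C to compounds with rat liver microsomes and NADPH, each 0.5 mg/mL final.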

The nature of assay [10]: p53 small molecule agonists, cell-based qHTS assay: qHTS cell viability counter screen (AID 1963581). Also: nearly all actives have a fitted effect of over 45% in size. The essentials:
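qHTS counter screen: 16 h compound exposure at 37 C of p53RE-bla HCT-116 cells (4,000 per well, seeded 5 h prior), cell viability by ATP luminescence.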

A short description of assay [11]: p53 small molecule agonists, cell-based qHTS assay (AID 1963582; active = well fitted activation curve with a large enough effect in the signal ratio in the repeat runs, not every such curve was filed as active; the % refers to the signal ratio). A digest of the protocol: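 Measured: fluorescence from cleaved LiveBLAzer substrate. System: p53RE-bla cells, 16 h compound treatment at 37 C, 2 h substrate step at room temperature.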
Assay [12] has as its target 5-hydroxytryptamine receptor 2A (Homo sapiens) (UniProt P28223). Description: 5-hydroxytryptamine receptor 2A (HTR2A) small molecule antagonists, cell-based qHTS assay (AID 1963586). Also: nearly all actives have a fitted effect of over 45% in size. A digest of the protocol: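 CHO cells stably expressing human HTR2A were plated for 18 h at 37 C, then loaded with calcium dye for 1 h. Compounds were preincubated 5 min at room temperature before DOI (4 nM solution) was added. Kinetic fluorescence was read for 3 min.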

Assay [13] shares this target. Description: 5-hydroxytryptamine receptor 2A (HTR2A) small molecule agonists, cell-based qHTS assay (AID 1963587). Also: nearly all actives have a fitted effect of over 30% in size. The essentials: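 CHO cells stably expressing human HTR2A, plated 18 h, loaded with calcium dye 1 h at 37 C. Agonist mode: compounds added and intracellular calcium fluorescence recorded kinetically for 2 min at 1 sec intervals.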
Assay [14] concerns the target Muscarinic acetylcholine receptor M1 (Homo sapiens) (UniProt P11229). Description: Cholinergic receptor muscarinic 1 (CHRM1) small molecule antagonists, cell-based qHTS assay (AID 1963588). Also: nearly all actives have a fitted effect of over 40% in size. Also: potency is read from the fitted curve at half-maximal effect. The essentials:
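Compounds were tested at 15 concentrations in three independent runs. Dye-loaded CHRM1-CHO cells were exposed 5 min at room temperature before stimulation by acetylcholine added at 50nM. Intracellular calcium was read kinetically on FDSS for 3 min.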

Assay [15] has the same target. As to the kind of experiment: Cholinergic receptor muscarinic 1 (CHRM1) small molecule agonists, cell-based qHTS assay (AID 1963589). Also: nearly all actives have a fitted effect of over 35% in size. The essentials: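 Kinetic fluorescence (1 s intervals) of calcium-sensitive dye in human M1 CHO cells after compound addition; cells pre-incubated 18 h at 37 C/5% CO2 and dye-loaded 1 h.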
A short description of assay [16]: cAMP Responsive Elements (CRE) small molecule agonists, cell-based qHTS assay (AID 1963590). A digest of the protocol: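 Test agents in DMSO were incubated 3 h at 37 C/5% CO2 with CRE-bla HEK 293T cells seeded 18 h earlier; LiveBLAzer B/G FRET substrate was added and read after 2 h at room temperature.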
The nature of assay [17]: cAMP Responsive Elements (CRE) small molecule antagonists, cell-based qHTS assay (AID 1963591; active = well fitted inhibition curve with a large enough effect in the signal ratio in the repeat runs, not every such curve was filed as active; the % refers to the signal ratio). A digest of the protocol: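 Reporter line CRE-bla HEK 293T in dialyzed-FBS DMEM; cells preincubated 18 h, treated 3 h with compound plus NKH477 (0.25 uM final); LiveBLAzer FRET, 2 h RT.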
Assay [18] has as its target Beta-2 adrenergic receptor (Homo sapiens) (UniProt P07550). Description: Adrenergic beta2 receptor (ADRB2) small molecule antagonists, cell-based qHTS assay (AID 1963592). Also: series mostly up to about 92 µM; nearly all actives have a fitted effect of over 50% in size. The essentials: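 Assay format: CHO-ADRB2 cells, 18-20hr seeding at 37C/5% CO2, then compound plus 1nM isoproterenol agonist mix for 0.5hr RT. Homogeneous time-resolved fluorescence cAMP detection after 1hr, expressed as 665/615 nm ratio.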

Assay [19] concerns the target D(2) dopamine receptor (Homo sapiens) (UniProt P14416). Description: Dopamine D2 receptor (DRD2) small molecule agonists, cell-based qHTS assay (AID 1963594). Also: nearly all actives have a fitted effect of over 35% in size. Also: potency is read from the fitted curve at half-maximal effect. The essentials: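 HEK293 cells stably expressing human DRD2, pre-treated with PDE inhibitor Ro20-1724 (0.1 mM final) and compound 10 min at room temperature, then stimulated with NKH477 (200nM […]) for 30 min. cAMP read by HTRF (665/620 nm).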

The target is the same in assay [20]. As to the kind of experiment: Dopamine D2 receptor (DRD2) small molecule antagonists, cell-based qHTS assay (AID 1963595; active = well fitted inhibition curve with a large enough effect in the signal ratio in the repeat runs, with a control signal flat; the % refers to the signal ratio). A digest of the protocol: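 Antagonism was scored as restored cAMP in HEK293-DRD2 cells. These cells were stimulated with 200 nM NKH477 and 12 nM quinpirole for 30 min at room temperature, in the presence of 0.1 mM Ro20-1724.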

Beta-2 adrenergic receptor (Homo sapiens), sequence (P07550 whole entry, looked up): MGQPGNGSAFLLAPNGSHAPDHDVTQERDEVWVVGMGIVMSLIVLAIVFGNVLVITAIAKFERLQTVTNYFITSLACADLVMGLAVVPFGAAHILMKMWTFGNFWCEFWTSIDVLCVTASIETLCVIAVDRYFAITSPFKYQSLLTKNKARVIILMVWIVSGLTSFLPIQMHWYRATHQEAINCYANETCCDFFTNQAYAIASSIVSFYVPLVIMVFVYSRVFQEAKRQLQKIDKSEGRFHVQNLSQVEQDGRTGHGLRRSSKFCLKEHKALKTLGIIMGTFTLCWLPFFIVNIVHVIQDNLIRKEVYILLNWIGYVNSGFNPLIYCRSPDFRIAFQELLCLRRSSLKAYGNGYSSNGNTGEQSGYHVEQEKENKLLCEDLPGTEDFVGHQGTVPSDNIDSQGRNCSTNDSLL
D(2) dopamine receptor (Homo sapiens), sequence (P14416 whole entry, looked up): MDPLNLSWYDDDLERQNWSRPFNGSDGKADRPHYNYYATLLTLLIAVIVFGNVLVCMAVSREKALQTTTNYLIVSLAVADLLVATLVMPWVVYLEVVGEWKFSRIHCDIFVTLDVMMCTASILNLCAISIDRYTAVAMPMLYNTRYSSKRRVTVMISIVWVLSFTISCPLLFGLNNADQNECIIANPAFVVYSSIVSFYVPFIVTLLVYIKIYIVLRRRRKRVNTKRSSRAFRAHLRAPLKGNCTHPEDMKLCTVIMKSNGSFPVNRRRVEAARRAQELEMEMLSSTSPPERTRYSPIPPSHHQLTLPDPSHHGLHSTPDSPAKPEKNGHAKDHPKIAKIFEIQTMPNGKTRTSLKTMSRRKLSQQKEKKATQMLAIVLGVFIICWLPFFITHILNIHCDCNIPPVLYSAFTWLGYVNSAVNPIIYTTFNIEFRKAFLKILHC
KiSS-1 receptor (Homo sapiens), sequence (Q969F8 whole entry, looked up): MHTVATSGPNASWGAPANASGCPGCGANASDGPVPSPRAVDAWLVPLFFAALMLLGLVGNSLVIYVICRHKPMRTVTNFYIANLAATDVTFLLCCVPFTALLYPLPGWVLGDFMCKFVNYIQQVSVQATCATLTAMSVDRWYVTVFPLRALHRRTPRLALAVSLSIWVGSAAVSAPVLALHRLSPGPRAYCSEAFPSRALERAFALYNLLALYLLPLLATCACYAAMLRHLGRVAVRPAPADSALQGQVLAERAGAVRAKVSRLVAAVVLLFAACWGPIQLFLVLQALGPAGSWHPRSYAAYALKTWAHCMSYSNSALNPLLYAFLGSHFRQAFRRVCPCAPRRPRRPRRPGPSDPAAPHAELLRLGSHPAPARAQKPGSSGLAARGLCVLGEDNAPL
Gonadotropin-releasing hormone receptor (Homo sapiens), sequence (P30968 whole entry, looked up): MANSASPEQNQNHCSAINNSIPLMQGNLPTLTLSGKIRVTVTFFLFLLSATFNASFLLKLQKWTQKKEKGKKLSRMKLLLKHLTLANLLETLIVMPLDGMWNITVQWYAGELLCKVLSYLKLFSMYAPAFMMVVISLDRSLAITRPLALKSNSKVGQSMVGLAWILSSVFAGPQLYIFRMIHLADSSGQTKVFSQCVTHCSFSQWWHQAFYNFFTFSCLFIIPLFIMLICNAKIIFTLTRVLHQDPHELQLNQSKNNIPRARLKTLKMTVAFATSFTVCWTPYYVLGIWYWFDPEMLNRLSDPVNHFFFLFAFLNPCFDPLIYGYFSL
Muscarinic acetylcholine receptor M1 (Homo sapiens), sequence (P11229 whole entry, looked up): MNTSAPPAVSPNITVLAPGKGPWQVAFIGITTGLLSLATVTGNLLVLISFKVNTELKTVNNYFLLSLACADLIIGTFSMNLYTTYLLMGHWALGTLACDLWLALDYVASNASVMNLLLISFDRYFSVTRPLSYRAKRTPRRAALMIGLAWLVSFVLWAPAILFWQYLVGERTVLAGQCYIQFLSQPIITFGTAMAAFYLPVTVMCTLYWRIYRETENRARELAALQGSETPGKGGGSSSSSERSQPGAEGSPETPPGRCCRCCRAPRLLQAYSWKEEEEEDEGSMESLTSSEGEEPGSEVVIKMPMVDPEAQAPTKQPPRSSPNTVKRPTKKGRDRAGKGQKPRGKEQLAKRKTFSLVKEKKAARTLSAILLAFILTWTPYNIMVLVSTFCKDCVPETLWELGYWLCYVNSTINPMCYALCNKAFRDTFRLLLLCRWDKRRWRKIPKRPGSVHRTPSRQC
5-hydroxytryptamine receptor 2A (Homo sapiens), sequence (P28223 whole entry, looked up): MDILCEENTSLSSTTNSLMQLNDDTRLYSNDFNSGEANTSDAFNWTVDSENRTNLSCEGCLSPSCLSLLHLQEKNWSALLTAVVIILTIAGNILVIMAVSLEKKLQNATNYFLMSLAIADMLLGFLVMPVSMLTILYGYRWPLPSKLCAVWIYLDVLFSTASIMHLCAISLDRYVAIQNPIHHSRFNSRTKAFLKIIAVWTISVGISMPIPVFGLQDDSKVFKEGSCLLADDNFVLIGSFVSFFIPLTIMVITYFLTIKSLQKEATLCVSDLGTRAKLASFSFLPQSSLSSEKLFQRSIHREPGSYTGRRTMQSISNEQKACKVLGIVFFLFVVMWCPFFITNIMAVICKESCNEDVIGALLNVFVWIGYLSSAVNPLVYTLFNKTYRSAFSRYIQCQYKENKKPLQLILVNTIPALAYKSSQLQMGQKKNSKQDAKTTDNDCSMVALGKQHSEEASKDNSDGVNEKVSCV

Take `Cc1ccc(O)cc1`: the Potency result in [1], in [2], in [3], in assay [4], in assay [5] and in assay [6] was “inactive” in each case. Also, the Potency result in assay [7], in assay [8], in assay [9], in assay [10], in [11] and in [12] was “inactive” throughout. Further, the Potency result in [13], in [14], in [15], in [16], in [17] and in assay [18] was “inactive” each time. Further, the Potency result in assay [19] and in [20] was “inactive” each time.

As for `Cc1cccc(O)c1C`, the Potency entry in [1], in [2], in assay [3], in [4], in [5] and in assay [6] was “inactive” each time. The Potency entry in assay [7], in assay [8], in assay [9], in assay [10], in assay [11] and in assay [12] was “inactive” each time. Further, the Potency result in [13], in [14], in assay [15], in assay [16], in [17] and in assay [18] was “inactive” in each case. The Potency result in assay [19] was “inactive”.

As to `COc1ccccc1[N+](=O)[O-]`, the Potency entry in assay [1], in assay [2], in [3], in [4], in [5] and in assay [6] was “inactive” throughout. The Potency entry in assay [7], in [8], in [9], in [10], in assay [11] and in [12] was “inactive” each time. Besides, the Potency entry in assay [13], in assay [14], in assay [15], in assay [16], in assay [17] and in [18] was “inactive” each time. In addition, the Potency entry in assay [19] and in [20] was “inactive” each time.

For the molecule `C1CNCCN1`, the Potency result in assay [1], in assay [2], in assay [3], in assay [4], in assay [5] and in assay [6] was “inactive” each time. Besides, the Potency entry in assay [7], in [8], in assay [9], in assay [10], in assay [11] and in [12] was “inactive” throughout. Besides, the Potency result in assay [13], in assay [15], in [16], in [17], in assay [18] and in assay [19] was “inactive” each time. Also, in assay [20], the Potency result is “inactive”. In addition, the Potency in assay [14] was 4.86 µM (active) and inactive.

Regarding `O=C1C(N(CO)C(=O)NCO)N(CO)C(=O)N1CO` (centres undefined), the Potency entry in assay [1], in assay [2], in [3], in [4], in assay [5] and in assay [6] was “inactive” each time. Moreover, the Potency entry in [7], in assay [8], in assay [9], in assay [10], in assay [11] and in assay [12] was “inactive” each time. For the same molecule, the Potency result in [13], in [14], in assay [15], in assay [16], in assay [17] and in [18] was “inactive” in each case. The Potency result in [19] and in assay [20] was “inactive” throughout.

On to `CCCCCCCC(=O)OC`, for which the Potency entry in assay [1], in assay [2], in assay [3], in assay [4], in assay [5] and in [6] was “inactive” in each case. Further, the Potency entry in [7], in assay [8], in [9], in [10], in assay [11] and in assay [12] was “inactive” in each case. For the same molecule, the Potency result in assay [13], in assay [14], in [15], in [16], in assay [17] and in [18] was “inactive” each time. Also, the Potency entry in assay [20] was “inactive”. In assay [19], the Potency result was “inactive and 61.1 µM (active)”.

Regarding `CC(=O)OCCC(C)C`, the Potency entry in assay [1], in assay [2], in [3], in assay [4], in [5] and in assay [6] was “inactive” throughout. Moreover, the Potency result in assay [7], in [8], in assay [9], in assay [10], in assay [11] and in [12] was “inactive” throughout. In addition, the Potency entry in assay [13], in assay [14], in [15], in assay [16], in assay [17] and in assay [18] was “inactive” throughout. The Potency entry in assay [19] and in assay [20] was “inactive” each time.
